Source: PubChem BioAssay (NCATS)
Results filed as inconclusive are left out. Active and inactive are the calls of the source. The call rests on the fitted dose curve; in most records, active means well fitted cell-killing curve with a large enough effect; inconclusive means small, poorly fitted or top-dose-only effect; inactive means no such curve, though single readings can be large or run the other way.

test: qHTS of pediatric cancer cell lines to identify multiple opportunities for drug repurposing: Primary screen for MG 63 (6-TG R) cells (AID 1347105); conditions: MG 63 (6-TG R) viability, CellTiter-Glo, 48 h; series mostly up to 46 µM; activity change, negative = cytotoxic: at the top concentration; further: nearly all actives have a fitted effect of over 50% in size
Text: Drug repurposing or repositioning has been offered as a strategy for drug development in oncology programs. This approach has special potential for childhood cancers and other rare or orphan diseases, where the expected return on new drug development has been a disincentive to pharmaceuticals. […] In this project we exploit the poly-pharmacology of drugs to discover new indications via phenotypic screening of a panel of 19 well-characterized cell lines derived from solid tumors seen in children and adolescents. The goal is to identify approved drugs with previously unrecognized anticancer properties that has the potential to reveal new mechanisms and biological processes involved in carcinogenesis or drug resistance. We employed a titration-based paradigm (quantitative high-throughput screening or qHTS), where all compounds were tested at multiple concentrations for their effect on cell viability. Concentration-response curves (CRCs) were derived directly from the primary screen, and both potency and efficacy values were used to identify compounds with robust bioactivity profiles. We screened the NIH Chemical Genomics Center (NCGC) Pharmaceutical Collection (NPC) and Mechanism Interrogation Plate (MIPE) small molecule collections of approved and investigational compounds against these cell lines; and measured metabolically active cells after 48 hours of compound treatment as a proxy for cell viability. […] Assay Submitter: Nathalia J. Martinez, National Center for Advancing Translational Sciences, National Institutes of Health, Rockville, MD, USA; email: natalia.martinez@nih.gov Shen, M et al. Quantitative high-throughput phenotypic screening of pediatric cancer cell lines identifies multiple opportunities for drug repurposing. Oncotarget 2017 Dec 19;9(4):4758-4772. PMID 29435139.
The cells were obtained from University of North Carolina (UNC), Pediatric Preclinical Testing Program (PPT), and Coriell Institute (CI). qHTS cell viability assay: Cells were assayed in growth media at a density of 500-1,000 cells/well. Five microliters of cells were dispensed into 1,536-well, white, solid-bottom, TC-treated plates (Greiner Bio One) using a multidrop dispenser and incubated at 37 degrees C, 5% CO2, under a humidified atmosphere for 5 hours. Twenty-three nanoliters of compounds and controls (neutral control DMSO or positive control bortezomib at final concentration of 2.3 µM) were subsequently transferred by Kalypsys pintool. For primary screens, the MIPE collection was tested at 11-point dilutions (final concentrations range from 0.78 nM to 46 µM) and the NPC collection at 8-point dilutions (final concentrations range from 0.59 nM to 46 µM). Compounds tested in follow-up screens were assayed at 11-point dilutions. Cells were incubated for 48 hours, followed by addition of 3 µL of CellTiter-Glo (Promega). After a 15 min incubation at room temperature, samples were analyzed for luminescence intensity using a ViewLux High-throughput CCD imager equipped with clear filters.
On the % scale 0 is the no-effect control and ±100 the full control effect.

Compound	activity change, negative = cytotoxic	Potency
Cc1scc2c1N(C(=O)CN1CCN(C)CC1)c1ccccc1NC2=O	-9.48% (inactive)	
CC(N=C(NC#N)Nc1ccncc1)C(C)(C)C (stereo not given)	-7.49% (inactive)	
CCCOc1ccccc1-c1nc2n[nH]nc2c(=O)[nH]1	-5.41% (inactive)	
O=C(CCNNC(=O)c1ccncc1)NCc1ccccc1	-15% (inactive)	
c1cnc(N2CCN(Cc3ccc4c(c3)OCO4)CC2)nc1	-20.4% (inactive)	
CN(C)C/C=C(/c1ccc(Br)cc1)c1cccnc1	-16.1% (inactive)	
CCC(=O)c1ccc2c(c1)N(CCCN(C)C)c1ccccc1S2	-19.1% (inactive)	
CN1C[C@H](C(=O)N[C@]2(C)O[C@@]3(O)[C@@H]4CCCN4C(=O)[C@H](Cc4ccccc4)N3C2=O)C[C@@H]2c3cccc4[nH]cc(c34)C[C@H]21	0.553% (inactive)	
NC/C=C/C(=O)O	2.73% (inactive)	
CN(C)CCN(Cc1cccs1)c1ccccn1	-7.23% (inactive)	
C[C@H](CS)C(=O)N1CCC[C@H]1C(=O)O	-0.949% (inactive)	
CCN1CCC[C@H]1CNC(=O)c1c(O)c(Cl)cc(Cl)c1OC	-21.2% (inactive)	
O=C1CC2(CCCC2)CC(=O)N1CCCCN1CCN(c2ncccn2)CC1	-15.9% (inactive)	
CCO/C([O-])=N/c1c[n+](N2CCOCC2)no1	-14.9% (inactive)	
CN=C(NC#N)NCCSCc1nc[nH]c1C	-23.9% (inactive)	
CCCCOCCOCCOCc1cc2c(cc1CCC)OCO2		inactive
CC1=NS(=O)(=O)c2cc(Cl)ccc2N1	-4.99% (inactive)	
Cc1cc(C)c(/C=C2\C(=O)Nc3ccccc32)[nH]1	-17% (inactive)	
Brc1c(NC2=NCCN2)ccc2nccnc12	-14.2% (inactive)	
Cc1ccc(/C(=C\CN2CCCC2)c2ccccn2)cc1	-9.39% (inactive)	

Compound	activity change, negative = cytotoxic	Potency
CCCNC(C)C(=O)Nc1ccccc1C (stereo not given)	-8.43% (inactive)	
CC[N+](C)(C)c1cccc(O)c1	-7.5% (inactive)	
CCNC(=O)N1CCN(CCCC(c2ccc(F)cc2)c2ccc(F)cc2)CC1	-8.39% (inactive)	
CC(C)NCC(O)c1cc(O)cc(O)c1 (stereo not given)	7.68% (inactive)	
CN/C(=C\[N+](=O)[O-])NCCSCc1ccc(CN(C)C)o1	-32.1% (inactive)	
FC(F)(F)c1ccccc1-n1ccnc1	-18.2% (inactive)	
CCOC(=O)C1=C(C)NC(C)=C(C(=O)OC)C1c1cccc(Cl)c1Cl (stereo not given)	-25.3% (inactive)	
CCN1CCc2nc(N)oc2CC1	-2.23% (inactive)	
COc1ccc2c(c1OC)C(=O)O[C@@H]2[C@H]1c2c(cc3c(c2OC)OCO3)CCN1C	-33% (inactive)	
CC(C)NNC(=O)c1ccncc1	6.01% (inactive)	
C[N+](C)(C)CCOC(=O)CCC(=O)OCC[N+](C)(C)C	-1.32% (inactive)	
COc1cc(C(=O)OCCCN2CCCN(CCCOC(=O)c3cc(OC)c(OC)c(OC)c3)CC2)cc(OC)c1OC	-31.9% (inactive)	
Cc1nc2ccccn2c(=O)c1CCN1CCC(C(=O)c2ccc(F)cc2)CC1	-29.9% (inactive)	
CCCCCN(CCCCC)C(=O)C(CCC(=O)O)NC(=O)c1ccc(Cl)c(Cl)c1 (stereo not given)	-15.5% (inactive)	
O=C(O)CCCCCCCC(=O)O	4.66% (inactive)	
Nc1c2c(nc3ccccc13)CCCC2O (stereo not given)	-18.3% (inactive)	
CCn1nc(C(=O)O)c(=O)c2cc3c(cc21)OCO3	-13.3% (inactive)	
NC(=O)c1ncn([C@@H]2O[C@H](CO)[C@@H](O)[C@H]2O)c1O	-12.5% (inactive)	
NC1=NCC2c3ccccc3Cc3ccccc3N12 (stereo not given)	-16.1% (inactive)	
CC(=O)Oc1cc(C(C)C)c(OCCN(C)C)cc1C	-18.4% (inactive)	
